This note sets out measurements from PubChem BioAssay.

Values joined by “and” are separate entries in the source; they are usually repeats but may differ in a detail not shown here. Equal values may be shown once. Records with an inconclusive call do not appear. For some assays here: Entries with a potency or affinity are not part of this list. Active and inactive are the calls of the source. Unless noted, no stated cut-off is given here; in the data, active means inhibition above about 80%; inactive means the rest.

A short description of assay [1]: drug combination toxicity in non-malignant astrocytes – cell-based, BGB or cisplatin IC20 combos, cytotoxicity control for chromothriptic childhood tumor combination screen (AID 1671460).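 Further: cells exposed to compounds for 96 hours before viability readout; 0% = vehicle and 100% = killing control.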 The note with it: Human astrocytes, viability inhibition, drug combinations; measured here: combo with cisplatin IC20; at 0.5 µM; stronger effect = higher value.
Assay [2] is described as follows: BT084 cell growth, single and combined drugs, ICGC_MB145, cisplatin and BGB IC40 combos (AID 1671461).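 Further: cells exposed to drugs for 96 hours; 0% = vehicle DMSO and 100% = high DMSO full killing control.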 The settings on record: BT084 medulloblastoma cells, drug combinations, stronger effect = higher value.
Assay [3] in a line: RCMB18 cell growth, single agent and combined, cisplatin and BGB IC40 combos (AID 1671462).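 Further: cells exposed to compound for four days.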 The settings on record: RCMB18 medulloblastoma cells, stronger effect = higher value.
The nature of assay [4]: CRL1545 cell growth, single agent and combined, cisplatin and BGB IC20 combos (AID 1671464).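 Further: cells exposed to compound for 96 hours before readout; 0% = vehicle DMSO and 100% = high DMSO killing control.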 The settings on record: CRL1545 osteosarcoma cells, stronger effect = higher value.
A short description of assay [5]: compounds altering circadian rhythm period length – cell-based, LOPAC library, luminescence reporter (AID 2774; call rule not given here;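 further: values are relative to mean of DMSO wells on each plate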). The note with it: circadian reporter cells, at 7 µM, actives lie on both sides.
The test system of assay [6] is Hepatitis C virus NS3 helicase. Kind of assay: blockers of NS3h binding to ssDNA – biochemical, fluorescence polarization, LOPAC1280 library, primary screen (AID 687035; in the data active means inhibition above about 37%). The note with it: Purified HCV NS3 helicase, Cy5-dT15 ssDNA binding fluorescence polarization; stronger effect = higher value; concentration not given here. Background: Fluorescence polarisation rises when a labelled molecule tumbles more slowly, as on binding a larger partner.

Assay [7] is described as follows: compounds altering Cy5-DNA-NS3h complex signal – biochemical, LOPAC1280, artefact control for HCV NS3 helicase inhibitor project (AID 687037; call rule not given here). The note with it: Cy5-DNA-NS3h complex fluorescence interference counterscreen. A general note: Counterscreens check selectivity or assay interference.
Assay [8] has as its target 6-phosphogluconate dehydrogenase, decarboxylating (Homo sapiens) (UniProt P52209). Kind of assay: inhibition of human phosphogluconate dehydrogenase – biochemical, recombinant enzyme, NADPH absorbance, primary screen (AID 1159550;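 active means at least 20% inhibition of 6-phosphogluconate dehydrogenase activity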). The note with it: recombinant 6PGD, NADPH absorbance 341 nm; at 10 µM; stronger effect = higher value.
Assay [9] relates to Aerobactin synthetase IucA (Klebsiella pneumoniae). Kind of assay: inhibition of K. pneumoniae IucA enzyme – biochemical, Tocris library, absorbance (AID 1345561; call rule not given here;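 further: 100% = enzyme without compound and 0% = no enzyme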). The settings on record: purified IucA enzyme assay, absorbance (OD) read-out; stronger effect = lower value;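 tested at 8 µM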.
A short description of assay [10]: viability loss with induced miR-34 in A549 – imaging, A549 dox-inducible miR-34, nuclei and caspase counts, primary screen (AID 1347080;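 active means compounds whose cell count with miR-34 switched on is under 0.7 times the count with it off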). The note with it: A549 miR-34 inducible, Hoechst nuclei count, 48 h.
The nature of assay [11]: blockers of cellular phospholipid synthesis – cell-based, LOPAC library, screen 4, primary screen (AID 1347384; call rule not given here). The note with it: animal cells, phospholipid biosynthesis inhibition screen; at 10 µM.
The target in assay [12] is Mitogen-activated protein kinase 7 (Homo sapiens) (UniProt Q13164). The assay is described as follows: Gal4-ERK5 driven luciferase induction – cell-based, HTS, primary screen (AID 1508626;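 active means luciferase signal above three times the same-plate solvent-only control wells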;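 further: luciferase driven by Gal4-ERK5 fusion binding five Gal4 sites before minimal TATA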). The settings on record: HeLa Gal4-ERK5 transactivation, 18 h, at 5 µM, stronger effect = higher value.
Assay [13] can be described thus: galactose survival enhancers in mitochondrial complex I cybrids – cell-based, galactose medium, ATP luminescence, primary screen (AID 1645843;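 active means z-score of at least 1.8 in each of two replicates, scored against plate mean and spread of sample wells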;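 further: positive z means more ATP and so rescue of galactose-driven cybrid death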). The settings on record: complex I mutant cybrid cells, 72 h, stronger effect = higher value.
The nature of assay [14]: viability loss in pontine glioma line – cell-based, SU-DIPG-XIII, MIPE4.0, CellTiter-Glo, qHTS, dose response (AID 1347061; cut-off not given, nearly all actives have AC50 up to about 37 µM;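 further: cells exposed to compound for 48 hours before readout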). The settings on record: CellTiter-Glo ATP luminescence. Background: Cellular ATP, detected with luciferase, serves as a proxy for viable cell number.
The nature of assay [15]: viability loss in pontine glioma line – cell-based, JHH-DIPG-1, MIPE4.0, CellTiter-Glo, qHTS, dose response (AID 1347062; cut-off not given, nearly all actives have AC50 up to about 27 µM). The settings on record: JHH-DIPG-1 viability, CellTiter-Glo ATP luminescence.
The nature of assay [16]: growth inhibition of DIPG cells – cell-based, MIPE4.0 library, CellTiter-Glo luminescence, qHTS (AID 1347066; cut-off not given, nearly all actives have AC50 up to about 30 µM;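 further: cells exposed to compound for 48 hours before readout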). The note with it: SU-DIPG-VI viability, CellTiter-Glo ATP luminescence.
Assay [17] is described as follows: blockers of polyQ-driven CASP3 activation – cell-based (AID 1583). The note with it: polyglutamine-induced caspase-3 activation, cell assay; stronger effect = higher value;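 tested at 10 µM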.
The nature of assay [18]: yeast 75Q aggregation reduction – 75Q-TubU reporter (AID 1593). The note with it: Yeast 75Q polyglutamine aggregation reporter.
A short description of assay [19]: restoration of touch response, mutant HTT neurons – whole organism, C. elegans mechanosensory neurons, N-terminal huntingtin (AID 1599). The settings on record: C. elegans polyQ-huntingtin mechanosensory neurons, stronger effect = higher value.
Assay [20] in a line: blockers of cytochrome c efflux from mitochondria – biochemical, purified mitochondria (AID 1603).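 Further: mouse liver mitochondria challenged with calcium chloride; signal normalized to the plate average as 100%.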 The note with it: stronger effect = lower value.
Assay [21] in a line: polyglutamine aggregate formation blockers (AID 1604). The note with it: polyglutamine-induced protein aggregation inhibition assay; stronger effect = higher value; tested at 2.5 µM.
A short description of assay [22]: glutamate transport activators, MN-1 cells, MN-1 cell line (AID 1612).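 Further: tested at 1 µM final; 0% = mean of DMSO vehicle wells on each plate; positive means more glutamate uptake than control and negative means less.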 The note with it: MN-1 motor neuron cells, stronger effect = higher value.
The nature of assay [23]: GFP-Q80 aggregate reduction, neuronal-like cells, cell-based, NGF-treated PC12, GFPQ80 (AID 1614).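 Further: lower means fewer inclusions and 0 means no inclusions at all.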 The settings on record: PC12 NGF-treated GFP-polyQ80 inclusion reduction.
Assay [24] in a line: 75Q-TubH aggregate inhibition, S. cerevisiae, yeast (AID 1616). The note with it: S. cerevisiae 75Q-TubH polyglutamine aggregation suppression; stronger effect = higher value.
Setting [25] is: stronger effect = lower value, cell number ratio, induced over uninduced.
Setting [26] is: measured here: relative caspase fold change +Dox/-Dox.
The mark [27] stands for this setting: measured here: total cells with miR-34 induction, stronger effect = lower value.
The mark [28] stands for this setting: measured here: total cells without miR-34 induction.

Chain of Mitogen-activated protein kinase 7 (Homo sapiens) (Q13164 whole entry, looked up, the tested form may be a part): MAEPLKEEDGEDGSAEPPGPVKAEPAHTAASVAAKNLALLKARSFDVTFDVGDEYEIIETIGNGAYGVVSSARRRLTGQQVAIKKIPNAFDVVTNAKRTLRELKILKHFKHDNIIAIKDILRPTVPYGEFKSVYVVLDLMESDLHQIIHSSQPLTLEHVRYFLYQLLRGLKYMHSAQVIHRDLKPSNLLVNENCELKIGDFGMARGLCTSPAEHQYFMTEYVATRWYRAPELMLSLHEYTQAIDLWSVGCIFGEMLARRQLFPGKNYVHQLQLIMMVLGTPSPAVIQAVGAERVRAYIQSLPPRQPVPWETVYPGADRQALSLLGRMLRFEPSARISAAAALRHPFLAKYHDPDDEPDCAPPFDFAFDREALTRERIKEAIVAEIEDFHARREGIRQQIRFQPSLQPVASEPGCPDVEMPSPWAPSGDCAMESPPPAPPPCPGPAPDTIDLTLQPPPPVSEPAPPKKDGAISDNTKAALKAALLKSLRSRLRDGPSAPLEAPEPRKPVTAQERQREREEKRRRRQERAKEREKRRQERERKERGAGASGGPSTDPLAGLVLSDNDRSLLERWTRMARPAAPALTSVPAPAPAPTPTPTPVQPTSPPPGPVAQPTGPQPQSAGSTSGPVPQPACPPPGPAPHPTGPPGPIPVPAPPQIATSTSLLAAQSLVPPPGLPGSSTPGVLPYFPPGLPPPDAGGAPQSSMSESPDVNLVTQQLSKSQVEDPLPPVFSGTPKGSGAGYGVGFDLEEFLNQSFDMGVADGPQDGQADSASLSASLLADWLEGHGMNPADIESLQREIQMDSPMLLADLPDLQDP
Chain of 6-phosphogluconate dehydrogenase, decarboxylating (Homo sapiens) (P52209 whole entry, looked up): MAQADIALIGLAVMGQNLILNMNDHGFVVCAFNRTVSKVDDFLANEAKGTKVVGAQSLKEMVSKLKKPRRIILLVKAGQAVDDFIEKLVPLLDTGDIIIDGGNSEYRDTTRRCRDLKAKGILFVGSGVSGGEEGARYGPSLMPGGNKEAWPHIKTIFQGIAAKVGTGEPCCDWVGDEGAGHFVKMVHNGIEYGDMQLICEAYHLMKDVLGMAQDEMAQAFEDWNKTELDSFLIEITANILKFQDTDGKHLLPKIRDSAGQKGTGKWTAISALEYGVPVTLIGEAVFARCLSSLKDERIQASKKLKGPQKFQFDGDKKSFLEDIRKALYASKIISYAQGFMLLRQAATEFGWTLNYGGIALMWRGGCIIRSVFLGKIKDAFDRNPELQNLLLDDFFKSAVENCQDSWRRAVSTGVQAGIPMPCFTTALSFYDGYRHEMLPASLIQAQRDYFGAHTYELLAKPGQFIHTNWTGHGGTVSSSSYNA

By inhibition is commonly meant the drop in the measured response relative to a control, in per cent. In the case of `COc1cc([C@@H]2c3cc4c(cc3[C@@H](O[C@@H]3O[C@@H]5CO[C@@H](c6cccs6)O[C@H]5[C@H](O)[C@H]3O)[C@H]3COC(=O)[C@H]23)OCO4)cc(OC)c1O`, the inhibition in assay [1] was 28% and 33.1%; in assay [2] (at 0.5 µM) it was -19.6% (inactive) and -7.59% (inactive); in assay [2] (cisplatin combination, at 0.5 µM), 12.3% and 2.14%; in assay [2] (cisplatin combination, at 5 µM) it was 27.6% and 23.9%; in assay [2] (measured here: BGB IC40 combination 0.05 uM, at 0.05 µM) it was -12.5% and 39.7%; in assay [2] (single agent, at 5 µM), 19.5% and 27.4%. Moreover, the inhibition is -23.3% (inactive) and -2.62% (inactive) in assay [3] (at 0.5 µM); 23% and 40.9% in [3] (cisplatin combo, at 5 µM); -29.1% and -17.5% in assay [3] (measured here: BGB IC40 combination, at 0.05 µM); -8.55% and 20.3% in assay [3] (measured here: combination with cisplatin, at 0.5 µM); 28.8% and 46% in [3] (single agent, at 5 µM); 44.9% (inactive) and 71.7% (inactive) in assay [4] (at 0.5 µM). In addition, the inhibition in [4] (measured here: with BGB IC20 combination, at 0.5 µM) is 41.5% and 64%; in assay [4] (measured here: with cisplatin IC20 combination, at 0.5 µM) it was 45.4% and 75.2%; in assay [4] (single agent, at 0.05 µM), 4.76% and 55.4%; in [4] (single agent, at 5 µM) it was 98% and 98.8%.

As usually defined, the remaining activity is the signal under treatment as a percentage of the control signal. On to `O=C(O)C1=CCCNC1`, for which the period change in assay [5] is 0.125 h (inactive). The inhibition is -3% (inactive) in assay [6] and -3.98% (inactive) in assay [8]. Besides, in assay [7], the fluorescence ratio (interference) is 1 (inactive). In [9], the remaining activity was 107% (inactive). Moreover, the fold change was 0.989 (inactive) and 0.96 (inactive) in [10] (setting [25]); 0.827 and 0.802 in assay [10] (setting [26]). Also, the cell count in assay [10] (setting [27]) is 8890 and 8940; in [10] (setting [28]), 8980 and 9310. Also, in [11], the result was inactive. Further, the luciferase signal in [12] was 48 AU (inactive). Also, in assay [13], the z-score is 0.54 (inactive) and -0.25 (inactive).

On to `C[C@@]12C[C@@]3(O)O[C@@H](O1)[C@]1(COC(=O)c4ccccc4)[C@H]3C[C@@]12O[C@@H]1O[C@H](CO)[C@@H](O)[C@H](O)[C@H]1O`, for which the inhibition in assay [8] was -7.19% (inactive). Moreover, the compound was called inactive in [14], in assay [15] and in [16]. In addition, the luciferase signal in assay [12] was 60 AU (inactive).

In the case of `C=C1C(=O)O[C@H]2[C@H]1CC/C(C)=C/CC[C@@]1(C)O[C@@H]21`, in [8], the inhibition was 4.61% (inactive). Besides, the remaining activity in assay [9] is 83.6% (inactive). Besides, the fold change is 0.99 (inactive) in [10] (setting [25]) and 0.618 in assay [10] (setting [26]). The cell count is 8550 in [10] (setting [27]) and 8630 in assay [10] (setting [28]). Moreover, in assay [13], the z-score is 1.27 (inactive).

For `O=C(O)c1c2ccccc2cc2ccccc12`, the inhibition is -6.04% in assay [17] and -1.37% (inactive) in assay [8]. Also, the score in [18] is 0.43. Further, in [19], the rescue above control was 12.4. The cytochrome c release ratio in assay [20] came to 0.85. For the same compound, the inhibition of aggregation in [21] turned out to be 33.3%. Moreover, in assay [22], the glutamate uptake change was 11%. In [23], this compound returned an inclusion score of 2. In [24], this compound showed an aggregation suppression score of 0.249. In addition, in assay [9], the remaining activity was 101% (inactive). Moreover, the fold change was 0.92 (inactive) in [10] (setting [25]) and 0.787 in assay [10] (setting [26]). Moreover, the values for the cell count in assay [10] (setting [27]) and in assay [10] (setting [28]) were 9100 and 9890, respectively. Also, the luciferase signal in assay [12] is 56 AU (inactive). Further, in [13], the z-score was 0.475 (inactive).
